Some test systems named below: DU-145 prostate; K-562 leukemia; MALME-3M melanoma; MDA-MB-231 breast; RXF 393 renal; SF-268 CNS; SF-295 CNS; SF-539 CNS; UACC-257 melanoma; M14 melanoma; HCT-15 colon; HT29 colon; SNB-75 CNS; SNB-19 CNS; U251 CNS; PC-3 prostate; SK-MEL-5 melanoma; UACC-62 melanoma; LOX IMVI melanoma; SK-MEL-28 melanoma.
What all share (test): NCI-60 one-dose screen, 48 h (100 = growth as untreated, 0 = no growth, -100 = all killed)
Settings in all cases: 10 µM unless noted

Five compounds from PubChem BioAssay (NCI) can be followed below.

The panel holds about 83,000 compounds, 20% with a hit somewhere; the sample as a whole holds those more often.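 Negative percent growth values reflect cell death: -40 means 40% of the cells present at the start died, and -100 means all died.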 Values without a mark were called inactive. The source made the active and inactive calls. How the source made its calls: active means growth percent below 10; inactive means the rest.

As to `Cc1ccc(NCCN2CCCCC2)c2c(=O)c3ccccc3sc12`, the growth in the test on DU-145 prostate was 36.7%; in the test with K-562 leukemia it was 16.2%; in the test on MALME-3M melanoma, 22.1%; in the test on MDA-MB-231 breast, 28.3%; in the test with RXF 393 renal, -29.5% (active); in the test with SF-268 CNS, 45.7%. The growth in the test on SF-295 CNS is 39%; in the test on SF-539 CNS it was 32.3%; in the test with UACC-257 melanoma it was -43% (active); in the test with M14 melanoma it was -30% (active); with HCT-15 colon, 13.9%; with HT29 colon, 20.5%. Also, the growth in the test on SNB-75 CNS is 38.7%; in the test with SNB-19 CNS, 36%; in the test with U251 CNS, 21.1%; with PC-3 prostate, 38.2%; in the test on SK-MEL-5 melanoma, -92.2% (active); in the test on UACC-62 melanoma it was -2.99% (active). For the same compound, the growth in the test on LOX IMVI melanoma is -50.1% (active); in the test on SK-MEL-28 melanoma it was 11%.

As to `CCn1cc(-c2[nH]c(=S)ncc2-c2ccc(Cl)cc2)c(-c2ccc(Br)cc2)n1`, the growth in the test on DU-145 prostate was 100%; in the test on K-562 leukemia it was 120%; in the test with MALME-3M melanoma, 108%; in the test on MDA-MB-231 breast, 89.1%; in the test with RXF 393 renal, 109%; in the test on SF-268 CNS, 75.1%. Moreover, the growth in the test on SF-295 CNS was 68.4%; in the test with SF-539 CNS it was 87.5%; with UACC-257 melanoma, 84.8%; in the test on M14 melanoma, 66.7%; in the test on HCT-15 colon, 85.5%; in the test on HT29 colon, 92.1%. Further, the growth was 99.1% in the test with SNB-75 CNS; 75.6% in the test on SNB-19 CNS; 74.3% with U251 CNS; 64.3% with PC-3 prostate; 86.4% in the test with SK-MEL-5 melanoma; 76.7% in the test with UACC-62 melanoma. Moreover, the growth with LOX IMVI melanoma is 86.8%; in the test on SK-MEL-28 melanoma, 73.7%.

On to `C=CCCCCOc1ccccc1-c1cnc(OCCCCC=C)n1C`, for which the growth is 92.6% in the test on DU-145 prostate; 30.5% in the test with K-562 leukemia; 62.8% with MALME-3M melanoma; 66.5% in the test on MDA-MB-231 breast; 90.5% in the test with RXF 393 renal; 79.6% with SF-268 CNS. Also, the growth is 70.1% in the test on SF-295 CNS; 81% in the test with SF-539 CNS; 66.6% with UACC-257 melanoma; 72.6% in the test with M14 melanoma; 52.2% in the test on HCT-15 colon; 18.1% with HT29 colon. The growth in the test on SNB-75 CNS is 81.9%; in the test with SNB-19 CNS, 91.1%; in the test on U251 CNS it was 68.6%; with PC-3 prostate, 73.5%; in the test with SK-MEL-5 melanoma, 83.7%; in the test on UACC-62 melanoma, 55.7%. In addition, the figures for the growth with LOX IMVI melanoma and with SK-MEL-28 melanoma were 69.1% and 73.4%, respectively.

For the compound `C[C@H]1[C@H](C)CC[C@]2(C(=O)O)CC[C@]3(C)C(=CC[C@@H]4[C@@]5(C)C/C(=C/c6cccnc6)[C@H](O)C(C)(C)[C@@H]5CC[C@]43C)[C@H]12`, the growth was 5% [100 µM] (active) with DU-145 prostate; 13.3% [100 µM] with K-562 leukemia; -24.2% [100 µM] (active) with MALME-3M melanoma; -17.6% [100 µM] (active) in the test on MDA-MB-231 breast; -13.3% [100 µM] (active) in the test on RXF 393 renal; 21.8% [100 µM] with SF-268 CNS. For the same compound, the growth in the test on SF-295 CNS was -27.3% [100 µM] (active); in the test with SF-539 CNS, -42.1% [100 µM] (active); with UACC-257 melanoma it was 0.776% [100 µM] (active); in the test with M14 melanoma, 1.69% [100 µM] (active); in the test with HCT-15 colon, 2.04% [100 µM] (active); in the test on HT29 colon it was -72.1% [100 µM] (active). Further, the growth with SNB-75 CNS is -3.83% [100 µM] (active); in the test on SNB-19 CNS, 3.05% [100 µM] (active); in the test on U251 CNS, -57.2% [100 µM] (active); in the test on PC-3 prostate it was 17.4% [100 µM]; in the test on SK-MEL-5 melanoma, -64.4% [100 µM] (active); in the test on UACC-62 melanoma, -70.3% [100 µM] (active). Also, the figures for the growth in the test on LOX IMVI melanoma and in the test with SK-MEL-28 melanoma were -91.8% [100 µM] (active) and -49.1% [100 µM] (active), respectively.

As to `CSc1nc2c(c(=O)n1C)C1(C(=O)N(Cc3ccccc3)c3ccccc31)c1c(nc(SC)n(C)c1=O)N2`, the growth in the test on DU-145 prostate was 92.7%; with K-562 leukemia, 89.8%; in the test on MALME-3M melanoma, 94%; in the test on MDA-MB-231 breast, 77.6%; in the test with RXF 393 renal, 88.3%; with SF-268 CNS, 97.2%. In addition, the growth was 85.3% in the test on SF-295 CNS; 106% with SF-539 CNS; 75.1% in the test on UACC-257 melanoma; 99.7% in the test with M14 melanoma; 84% in the test on HCT-15 colon; 86.2% in the test on HT29 colon. Besides, the growth is 99% in the test on SNB-75 CNS; 91.5% with SNB-19 CNS; 77.5% in the test with U251 CNS; 44.9% with PC-3 prostate; 93% with SK-MEL-5 melanoma; 93.6% with UACC-62 melanoma. Besides, the growth is 101% with LOX IMVI melanoma and 104% with SK-MEL-28 melanoma.
